From PubChem
TDP1 cell CPT: qHTS for Inhibitors of human tyrosyl-DNA phosphodiesterase 1 (TDP1): qHTS in cells in presence of CPT; chicken DT40 Tdp1-/-;hTDP1 cells + 20 nM CPT, ATP luminescence, 48 h; 420,000 compounds, 12% hits; Potency, µM (titrated, usually from 46.2 µM), hits mostly inhibitors; note: nearly all actives have a fitted effect of over 55% in size
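Cell growth measured by CellTiter-Glo luminescence after a minimum 48 h, 37 C compound exposure with 20 nM CPT in Tdp1-knockout DT40 cells stably expressing hTDP1, seeded 400/well; qHTS titration format.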
IL-1B inflam inh: qHTS for Inhibitors of Inflammasome Signaling: IL-1-beta AlphaLISA Primary Screen | 360,000 compounds, 4.7% hits | activity change, % at 57.5 µM | AID 743279, 2014 | THP-1 LPS/ATP IL-1B secretion, AlphaLISA, 16 h; active compounds read low; in the data active = activity change below about -50%; inconclusive = mostly about -30% to -49%
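Secreted IL-1B measured by AlphaLISA bead assay after 16 h compound exposure of THP-1 cells; compounds (final up to 57.5 uM) added 1 h before LPS (250 ng/mL) and ATP (1.25 mM) stimulation; lower signal means less secretion.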
Chronic BCR inh: qHTS Assay to Find Inhibitors of Chronic Active B-Cell Receptor Signaling; ABC-DLBCL IkBa-CBG/CBR reporter, luminescence ratio, 4 h; 340,000 compounds, 0.05% hits; Potency, µM (titrated, usually from 46.1 µM), most hits filed as inhibitors; AID 493014, 2011; active = well fitted inhibition curve with a large enough effect in the signal ratio, with a control signal flat, not every such curve was filed as active; inconclusive = small, poorly fitted or top-dose-only effect, or effect the other way, or a change in a side signal; the % refers to the signal ratio
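Compounds up to 46 uM were incubated four hours with TMD8 cells whose green CBG68 luciferase is fused to IkappaBalpha; red CBR luminescence normalised the signal, and concentration-effect curves were fitted to fusion, red and ratio data.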
DT40 TDP1 no CPT: qHTS for Inhibitors of human tyrosyl-DNA phosphodiesterase 1 (TDP1): qHTS in cells in absence of CPT. DT40 Tdp1-/- hTDP1 cells, no CPT, ATP luminescence, 48 h. Potency, µM (doses to about 46.2 µM), actives largely listed as inhibitors. 420,000 compounds, 15% hits; note: nearly all actives have a fitted effect of over 55% in size
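Cells were dispensed at 400 per well, compounds added by pin tool, plates incubated ≥48 hr at 37 °C, then CellTiter-Glo added for 30 min at room temperature before luminescence reading. Line: DT40 Tdp1-/- complemented with hTDP1; camptothecin omitted.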
SW480 rereplic: A quantitative high throughput screen for small molecules that induce DNA re-replication in SW480 colon adenocarcinoma cells. SW480 DNA re-replication, Hoechst DNA content imaging, 48 h. Potency, µM (top dose mostly 46.1 µM), hits mostly activators. 340,000 compounds, 1.8% hits. AID 624297, 2012; note: nearly all actives have a fitted effect of over 55% in size
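SW480 cells exposed to compounds for 48 hr at 37 C, 5% CO2, then Hoechst-stained 40 min. Nuclear DNA content imaged by fluorescence scanning (405 nm excitation, 500-530 nm emission); re-replication scored as increased high-intensity nuclei.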
MCF10A rerep: A quantitative high throughput screen for small molecules that induce DNA re-replication in MCF 10a normal breast cells; MCF 10A DNA re-replication, Hoechst nuclear intensity, 48 h; Potency, µM (titrated, usually from 46.1 µM), usual class: activators; 350,000 compounds, 2.9% hits; note: nearly all actives have a fitted effect of over 50% in size
A number is an active result; n = inactive; u = inconclusive; x = no result given. The list is not random: actives were taken first. Their share in the collection is about 19%. Unless noted, calls come from the whole dose curve; as a rule, active = well fitted curve in the direction sought with a large enough effect; inconclusive = small, poorly fitted or top-dose-only effect, or another doubt; inactive = no such curve, though single readings can be large; an effect the other way counts as inactive or inconclusive.

SMILES	TDP1 cell CPT	IL-1B inflam inh	Chronic BCR inh	DT40 TDP1 no CPT	SW480 rereplic	MCF10A rerep
COc1ccc(F)cc1CN1CCN(c2ncnc3scc(-c4ccccc4)c23)CC1	14.6µM	x	n	16.4µM	n	u
Cc1ccc(C)c2c1CCCC2=O	n	n	x	n	x	x
COc1ccc(CNC(=O)c2ccc3c(c2)nc2n3CCCCC2)c(OC)c1	n	x	x	n	x	x
CCCCn1c(O)c(N=Nc2ccccc2O)c2ccccc21	23.1µM	n	n	u	u	n
O=C(c1ccccc1)c1ccc2nc(-c3ccc(NC(=O)c4ccccc4F)cc3)[nH]c2c1	3.7µM	n	n	3.3µM	n	u
C=CCn1c(SCc2ccc(C(=O)Nc3ccccc3)cc2)nnc1-c1ccccc1	18.4µM	n	u	u	n	n
Cc1cccc(N(CC(=O)NCCc2ccccc2)C(=O)c2csnn2)c1	n	n	n	n	n	n
Cc1c(C(=O)Nc2cccc(F)c2)sc2nc(-c3cc4ccccc4oc3=O)[nH]c(=O)c12	23µM	x	x	u	x	x
CCOC(=O)N1CCC(NC(=O)c2ccc3c(c2)N(Cc2cc(C)ccc2C)C(=O)c2ccccc2S3(=O)=O)CC1	u	x	x	12µM	x	x
O=C(CC1N=C2c3ccccc3N=C(SCc3ccccc3Cl)N2C1=O)NC1CCCCC1 (configuration not stated)	9.2µM	x	n	11.6µM	x	x
COc1ccc(F)cc1S(=O)(=O)Nc1cc2c3c(c1)CCN3C(=O)CC2	n	n	u	n	n	n
Cc1cc(C)cc(NC(=O)c2cccc(C(=O)Nc3cc(C)cc(C)c3)c2)c1	u	x	x	n	x	x
O=C1Nc2ccc(Br)cc2C1=C1CCCCC1	u	n	n	23.1µM	u	18.4µM
CSc1cccc(NS(=O)(=O)c2ccc3[nH]cc(C(=O)N4CCCC4)c(=O)c3c2)c1	n	x	x	n	x	x
CN(C)CCN[C@H]1CCC2C3CC=C4C[C@@H](O)CC[C@]4(C)C3CC[C@@]21C (some centres not stated)	5.8µM	n	n	3.26µM	u	20.6µM
CCOc1ccccc1N1CCN(C(=O)c2cc3ccccc3cc2OC)CC1	3.7µM	n	u	4.6µM	15µM	2.1µM
COC(=O)N1CCC2(CC1)CCN(c1ccccn1)CC2	n	x	x	n	x	x
CC1=C(C#N)C(c2cccnc2)C2=C(CC(c3ccc(Cl)cc3)CC2=O)N1 (configuration not stated)	n	u	u	n	7.3µM	n
CC(=O)c1ccc(N=c2scc(C)n2C(C)C)cc1	n	n	u	u	n	n
CC[C@H](C)Cc1cn([C@@H](CCCCNC(=O)OC(C)(C)C)C(=O)NCCCCCCCCCCC(=O)N2CCN(C(=O)OC(C)(C)C)CC2)nn1	u	n	n	16µM	n	n
Cc1ccccc1-c1nnn(CC(=O)N(C)CC(=O)Nc2ccccc2C(F)(F)F)n1	n	n	u	n	n	n
Cc1cc(C)n(-c2ccc(C(=O)Nc3ccc4c(c3)OCO4)cc2)n1	u	-54	u	u	n	u
COc1cccc(OCC(=O)Nc2ccccc2C(=O)Nc2ccc(C(=O)O)cc2)c1	n	n	n	n	n	n
CCc1ccc(NC(=O)[C@H](C)NC(=O)C2CCN(C(=O)[C@@H](N)Cc3ccccc3)CC2)cc1	u	n	n	16µM	n	n
Cc1ccn2c(C(=O)CSc3ccc(Cl)cc3)c(C)nc2c1	23µM	n	u	21µM	n	u
SMILES	TDP1 cell CPT	IL-1B inflam inh	Chronic BCR inh	DT40 TDP1 no CPT	SW480 rereplic	MCF10A rerep
O=C(Nc1ccc2c(c1)N(C1CCCC1)C(=O)c1ccccc1S2)c1ccc(F)cc1	23µM	x	n	u	x	x
O=C(Nc1ccc2oc(-c3ccccc3F)nc2c1)c1ccccc1Cl	u	x	x	13µM	x	x
C[C@@H](C(=O)NCc1ccccc1)[C@@H]1C[C@@]1(C)[C@@H](NC(=O)OCc1ccccc1)c1ccccc1	16µM	-57	n	u	n	n
O=C(O)c1c[nH]c2c([N+](=O)[O-])cccc2c1=O	u	n	x	9.2µM	n	u
O=c1c(N2CCc3ccccc3C2)csc2ccc(Br)cc12	23µM	x	x	u	x	x
N#Cc1cccc(C(=O)C(=O)N2CCN(c3ccccc3)CC2)c1	n	n	x	n	x	x
COc1ccc(NC(=O)Cn2nnc3sc4c(c3c2=O)CCC(C)C4)c(OC)c1 (configuration not stated)	n	x	x	n	x	x
CCOc1ccc(NC(=O)C2CCCN(S(=O)(=O)c3c(C)n[nH]c3C)C2)cc1 (configuration not stated)	n	n	n	u	n	n
Cc1ccc(F)cc1-c1cc(C(=O)NCc2cc(C(F)(F)F)cc(C(F)(F)F)c2)[nH]n1	29µM	n	x	u	x	x
O=C(Nc1ccc(F)cc1)C(c1ccccc1)N1CCN(c2ccncc2)CC1 (configuration not stated)	n	n	x	u	x	x
N#Cc1c(/N=C/c2cc3ccccc3s2)sc2c1CCC2	u	n	n	23µM	n	n
N#Cc1ccccc1OCC(=O)NNC(=O)CCC1CCCC1	n	n	n	n	n	n
CCCCN(C)CC(O)Cn1cc(/C=C/C(=O)c2ccc(C)cc2)c2ccccc21 (configuration not stated)	7.3µM	u	u	9.2µM	u	u
COc1ccc(COCC(O)CN2CCN(S(=O)(=O)c3ccc(C(C)C)cc3)CC2)cc1 (configuration not stated)	26µM	n	n	21µM	n	n
CCc1nc(SCc2ccc(OCC(C)C)cc2)n[nH]1	4.61µM	n	u	u	n	n
